Experimental findings from PubChem BioAssay are described below.

Inconclusive results are not listed. Calls of active or inactive are those of the source.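 How the source made its calls, unless noted: active means inhibition above the screen-wide mean plus 3 SD, about 51%; inactive means the rest.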

Test [1] is described as follows: rapamycin-like changes in RPL19A-GFP expression – cell-based, S. cerevisiae, multiplex flow cytometry, primary screen (AID 1862; in the data active means percent of DMSO control GFP below about 86%;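 further: lower values mimic rapamycin by blocking the RPL19A rise seen in DMSO cells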). To be noted: S. cerevisiae RPL19A-GFP strain, flow cytometry fluorescence, 3 h; at 10 µM; stronger effect = lower value.
Test [2] in a line: TOR pathway GLN3 branch reporter MEP2-GFP changes – S. cerevisiae, multiplex flow cytometry, primary screen (AID 1867;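 active means GFP response, as percent of the DMSO control, above the screen-wide mean plus 3 SD, about 139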;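 further: median GFP channel fluorescence of barcode-gated MEP2-GFP cells measured by flow cytometry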). To be noted: S. cerevisiae MEP2-GFP strain, 3 h, at 10 µM, stronger effect = higher value, 100% means same as DMSO wells.
Test [3] can be described thus: TOR pathway RTG branch CIT2 reporter changes – S. cerevisiae, GFP fusion, multiplex flow cytometry, primary screen (AID 1870;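 active means percent response above a set limit, the screen-wide mean plus 3 SD, cut at about 130% in these data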;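 further: barcoded CIT2-GFP strain pooled with four other GFP strains with rapamycin as positive control; median GFP fluorescence per well over plate mean of DMSO wells so 100% = DMSO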). To be noted: S. cerevisiae CIT2-GFP expression, 3 h, at 10 µM, stronger effect = higher value.
Test [4] in a line: TOR pathway LAP4-GFP level changes – S. cerevisiae, multiplex flow cytometry, primary screen (AID 1873;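 active means GFP signal, as percent of the solvent control, above the screen mean plus 3 SD, about 149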). To be noted: S. cerevisiae LAP4-GFP expression, 3 h, at 10 µM, stronger effect = higher value. On the technique in general: In flow cytometry, cells or beads pass a laser one at a time.
The nature of test [5]: yeast AGP1-GFP level changes, GLN3 branch – cell-based, multiplex flow cytometry, S. cerevisiae, primary screen (AID 1887;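 active means GFP signal above the screen-wide mean plus 3 SD, that is over about 124.5% of the solvent control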;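 further: AGP1-GFP fusion strain of S. cerevisiae within a five-strain barcoded multiplex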). The conditions noted are these: 3 h, at 10 µM, stronger effect = higher value.
Test [6] in a line: reduced mouse 2C T cell binding to pMHC/ICAM-1 vesicles – MLPCN validation set, flow cytometry, LFA-1/ICAM-1 modulator project, pilot screen (AID 2523;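 active means response below a set limit, under 55% cells CD8-positive and vesicle-bound, and CD8 cells' 90th-percentile brightness under 279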;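 on vesicle binding response: mean PE anti-B7-1 fluorescence of CD8+ cells relative to row control; 100% = QL9-loaded vesicles with DMSO vehicle in the same plate row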). The conditions noted are these: 2C mouse CD8+ T cells, at 7 µM, stronger effect = lower value; double positive events: measured here: CD8+/vesicle+ event percentage.
Test [7] has as its target Integrin beta-1 (Homo sapiens) + Integrin alpha-4 (Homo sapiens) (UniProt P13612+P05556). Briefly: alpha4beta1 integrin LIBS antibody binding reduction – U937 cells, HUTS-21 mAb, flow cytometry, validation set, VLA-4 allosteric modulator project, pilot screen (AID 2674;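 active means inhibition above 50%, about 3 SD of the validation set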;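 further: antibody binding induced by the VLA-4 ligand LDV present at three times its Kd; 0% = LDV ligand with antibody and no compound and 100% = antibody without LDV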). To be noted: HUTS-21 LIBS mAb binding, at 6.7 µM, stronger effect = higher value, binding induced by LDV ligand.

Test [8] can be described thus: calorie-restriction mimetic ROS inhibitors, yeast – validation compound set, pilot screen (AID 2706;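 active means superoxide response below 65% of plate, a cut near 3 SD across the whole screen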;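 further: yeast exposed to compound for one week at 30 degrees C before staining; 100% = mean of all compound wells on the same plate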). The conditions noted are these: S. cerevisiae aging, superoxide DHE fluorescence; at 10 µM, stronger effect = lower value.
The target in test [9] is Beta-adrenergic receptor kinase 1 (Homo sapiens) (UniProt P25098). Briefly: GRK2 binders displacing RNA aptamer, biochemical, validation, human GRK2, bead flow cytometry (AID 488806;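 active means aptamer binding inhibition above 30%, about 3 SD of noise from non-fluorescent compounds; inactive means inhibition at or below 30%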). The conditions noted are these: bead-bound GRK2, FAM-aptamer displacement, at 10 µM, stronger effect = higher value.
Test [10] has as its target AP-2 complex subunit beta (Homo sapiens) (UniProt P63010). Briefly: beta-arrestin/AP2 interaction blockers – biochemical, validation set, GST-AP2 beads, flow cytometry, pilot screen (AID 504541;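 active means inhibition above 54%, about 3 SD of non-fluorescent compounds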;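 further: AP2 carries R879A mutation and is captured from E. coli lysate; bead-bound FITC arrestin peptide fluorescence measuring arrestin peptide binding to AP2; 0% = DMSO wells and 100% = excess unlabeled arrestin peptide control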). The conditions noted are these: FITC arrestin peptide, at 10 µM, stronger effect = higher value, AP2 beta2 appendage fragment, R879A mutant.
The nature of test [11]: cytosolic pH regulators acting via V-ATPase – S. cerevisiae, pHLuorin, HTS validation (AID 504600; in the data active means response above about 15%;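 further: plate controls were DMSO for no effect and reference compound for full effect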). The conditions noted are these: V-ATPase proton transport, at 10 µM, stronger effect = higher value.
The subject of test [12] is anti-desmoglein-3 scFv antibody binding to human DSG3. Briefly: blockers of pathogenic pemphigus antibody–desmoglein-3 binding – biochemical, validation compound set, bead-based, flow cytometry, pilot screen (AID 588368;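 active means binding below the plate cutoff, the plate median minus 3 SD, with a reading above zero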;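 further: signal is the median channel fluorescence of bead-bound GFP antibody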). The conditions noted are these: Protein G beads, DSG3-Fc, scFv-GFP binding, at 10 µM, stronger effect = lower value.
Test [13] can be described thus: Nile Red efflux blockade in pump-expressing yeast – validation compound set, multiplex, phenotypic, pilot screen (AID 588506;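 active means efflux inhibition above 0.42, the validation set average plus 4 SD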;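 further: Nile Red retained in cells so higher fluorescence means more efflux inhibition; 0 = negative control wells and 1 = enniatin B 25 µM full block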). To be noted: S. cerevisiae pump-expressing triplex, Nile Red efflux flow cytometry; at 10 µM; stronger effect = higher value; the pumps come from Candida albicans.
The target in test [14] is ATP-binding cassette sub-family B member 6 (Homo sapiens) (UniProt Q9NP58). Briefly: blockers of ABCB6-driven porphyrin uptake – K562-ABCB6 cells, flow cytometry, validation set, pilot screen (AID 588550).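 Further: 0% = DMSO wells and 100% = benzethonium chloride 70 µM positive control.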 To be noted: K562-ABCB6 porphyrin accumulation, 1 h, at 10 µM, stronger effect = higher value.
The nature of test [15]: AML differentiation inducers, ER-HoxA9 marrow cells – cell-based, GFP/MAC1 double positive, flow cytometry, validation set, primary screen (AID 588685;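 active means differentiation response of at least 50%, scaled between solvent and reference control, from cells with both markers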;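 further: compound exposure lasts four days before antibody staining and flow analysis; 0% = DMSO wells and 100% = 5 µM fulvestrant positive control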). The conditions noted are these: stronger effect = higher value, normalized: vehicle 0, fulvestrant 100.

Chain of AP-2 complex subunit beta (Homo sapiens) (P63010 whole entry, looked up, the tested form may be a part, one chain of several): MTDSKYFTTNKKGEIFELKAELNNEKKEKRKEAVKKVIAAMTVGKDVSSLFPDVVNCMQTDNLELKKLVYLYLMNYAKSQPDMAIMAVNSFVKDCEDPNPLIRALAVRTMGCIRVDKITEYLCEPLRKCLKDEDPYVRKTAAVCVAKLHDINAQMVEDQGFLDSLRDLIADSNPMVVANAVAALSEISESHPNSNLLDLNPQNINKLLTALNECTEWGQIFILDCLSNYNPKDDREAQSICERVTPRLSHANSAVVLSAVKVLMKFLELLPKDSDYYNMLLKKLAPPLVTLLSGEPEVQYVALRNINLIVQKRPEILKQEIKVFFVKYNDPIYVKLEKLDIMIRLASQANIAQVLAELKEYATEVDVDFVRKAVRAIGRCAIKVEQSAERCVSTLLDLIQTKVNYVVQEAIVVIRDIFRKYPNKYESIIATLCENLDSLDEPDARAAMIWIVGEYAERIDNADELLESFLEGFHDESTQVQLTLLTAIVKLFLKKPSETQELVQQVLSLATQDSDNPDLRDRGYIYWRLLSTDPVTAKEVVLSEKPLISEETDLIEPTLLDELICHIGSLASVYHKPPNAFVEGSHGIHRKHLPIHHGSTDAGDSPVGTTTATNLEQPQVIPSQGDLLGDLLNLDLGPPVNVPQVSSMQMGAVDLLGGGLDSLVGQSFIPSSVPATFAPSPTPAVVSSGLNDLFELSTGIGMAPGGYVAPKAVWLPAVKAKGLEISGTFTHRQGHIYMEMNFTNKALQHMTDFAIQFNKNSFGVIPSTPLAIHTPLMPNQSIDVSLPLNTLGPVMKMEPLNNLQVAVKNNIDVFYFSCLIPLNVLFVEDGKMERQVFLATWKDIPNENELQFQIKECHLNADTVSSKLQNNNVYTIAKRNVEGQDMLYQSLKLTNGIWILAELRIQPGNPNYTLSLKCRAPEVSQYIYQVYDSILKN
Chain of Integrin beta-1 (Homo sapiens) + Integrin alpha-4 (Homo sapiens) (P05556 whole entry, looked up): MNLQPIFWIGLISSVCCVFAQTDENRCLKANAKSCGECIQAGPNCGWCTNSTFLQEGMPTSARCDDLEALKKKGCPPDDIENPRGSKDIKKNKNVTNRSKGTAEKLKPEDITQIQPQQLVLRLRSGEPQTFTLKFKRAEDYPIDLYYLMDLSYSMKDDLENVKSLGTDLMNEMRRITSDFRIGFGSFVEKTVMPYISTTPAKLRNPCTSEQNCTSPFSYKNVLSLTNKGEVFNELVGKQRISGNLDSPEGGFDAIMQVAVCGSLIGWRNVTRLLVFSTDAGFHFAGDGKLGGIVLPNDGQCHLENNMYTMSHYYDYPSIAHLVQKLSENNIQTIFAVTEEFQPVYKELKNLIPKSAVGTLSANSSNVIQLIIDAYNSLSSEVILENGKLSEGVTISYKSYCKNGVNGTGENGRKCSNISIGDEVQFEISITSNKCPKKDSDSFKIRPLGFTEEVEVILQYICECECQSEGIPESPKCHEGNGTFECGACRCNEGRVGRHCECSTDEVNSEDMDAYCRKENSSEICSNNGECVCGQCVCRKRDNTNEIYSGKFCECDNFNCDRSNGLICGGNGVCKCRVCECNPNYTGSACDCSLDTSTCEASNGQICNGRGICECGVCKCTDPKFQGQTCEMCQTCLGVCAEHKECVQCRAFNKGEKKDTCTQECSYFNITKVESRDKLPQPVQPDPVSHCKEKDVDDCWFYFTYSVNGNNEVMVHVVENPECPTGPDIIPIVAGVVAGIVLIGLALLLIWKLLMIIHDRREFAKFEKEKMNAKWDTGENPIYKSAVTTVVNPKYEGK
Chain of Integrin beta-1 (Homo sapiens) + Integrin alpha-4 (Homo sapiens) (P13612 whole entry, looked up): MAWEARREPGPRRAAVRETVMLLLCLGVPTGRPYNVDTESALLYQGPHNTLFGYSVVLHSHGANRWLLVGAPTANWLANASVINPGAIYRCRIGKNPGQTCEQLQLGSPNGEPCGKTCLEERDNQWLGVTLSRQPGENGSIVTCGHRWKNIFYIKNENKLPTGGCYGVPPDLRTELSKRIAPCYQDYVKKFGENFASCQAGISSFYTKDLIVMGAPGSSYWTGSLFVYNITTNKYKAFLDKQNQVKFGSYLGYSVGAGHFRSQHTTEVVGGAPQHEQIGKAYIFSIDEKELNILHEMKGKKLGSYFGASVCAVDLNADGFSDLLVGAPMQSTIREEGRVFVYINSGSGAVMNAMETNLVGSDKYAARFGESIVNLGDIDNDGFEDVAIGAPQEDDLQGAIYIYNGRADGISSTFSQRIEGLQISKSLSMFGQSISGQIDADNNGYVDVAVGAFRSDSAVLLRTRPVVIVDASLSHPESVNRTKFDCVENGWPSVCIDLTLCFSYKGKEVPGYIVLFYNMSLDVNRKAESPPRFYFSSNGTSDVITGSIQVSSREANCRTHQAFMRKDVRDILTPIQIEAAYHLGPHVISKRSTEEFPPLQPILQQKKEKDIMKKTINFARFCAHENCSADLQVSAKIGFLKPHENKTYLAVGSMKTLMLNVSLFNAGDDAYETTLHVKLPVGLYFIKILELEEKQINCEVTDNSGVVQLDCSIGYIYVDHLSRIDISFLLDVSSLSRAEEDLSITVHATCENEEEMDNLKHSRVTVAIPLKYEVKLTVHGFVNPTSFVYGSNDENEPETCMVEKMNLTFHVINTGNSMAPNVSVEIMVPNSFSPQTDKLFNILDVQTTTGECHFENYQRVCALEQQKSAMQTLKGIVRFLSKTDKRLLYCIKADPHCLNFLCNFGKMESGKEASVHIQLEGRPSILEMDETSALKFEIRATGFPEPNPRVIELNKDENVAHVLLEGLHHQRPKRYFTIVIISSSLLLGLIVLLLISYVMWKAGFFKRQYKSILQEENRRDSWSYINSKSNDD
Chain of ATP-binding cassette sub-family B member 6 (Homo sapiens) (Q9NP58 whole entry, looked up): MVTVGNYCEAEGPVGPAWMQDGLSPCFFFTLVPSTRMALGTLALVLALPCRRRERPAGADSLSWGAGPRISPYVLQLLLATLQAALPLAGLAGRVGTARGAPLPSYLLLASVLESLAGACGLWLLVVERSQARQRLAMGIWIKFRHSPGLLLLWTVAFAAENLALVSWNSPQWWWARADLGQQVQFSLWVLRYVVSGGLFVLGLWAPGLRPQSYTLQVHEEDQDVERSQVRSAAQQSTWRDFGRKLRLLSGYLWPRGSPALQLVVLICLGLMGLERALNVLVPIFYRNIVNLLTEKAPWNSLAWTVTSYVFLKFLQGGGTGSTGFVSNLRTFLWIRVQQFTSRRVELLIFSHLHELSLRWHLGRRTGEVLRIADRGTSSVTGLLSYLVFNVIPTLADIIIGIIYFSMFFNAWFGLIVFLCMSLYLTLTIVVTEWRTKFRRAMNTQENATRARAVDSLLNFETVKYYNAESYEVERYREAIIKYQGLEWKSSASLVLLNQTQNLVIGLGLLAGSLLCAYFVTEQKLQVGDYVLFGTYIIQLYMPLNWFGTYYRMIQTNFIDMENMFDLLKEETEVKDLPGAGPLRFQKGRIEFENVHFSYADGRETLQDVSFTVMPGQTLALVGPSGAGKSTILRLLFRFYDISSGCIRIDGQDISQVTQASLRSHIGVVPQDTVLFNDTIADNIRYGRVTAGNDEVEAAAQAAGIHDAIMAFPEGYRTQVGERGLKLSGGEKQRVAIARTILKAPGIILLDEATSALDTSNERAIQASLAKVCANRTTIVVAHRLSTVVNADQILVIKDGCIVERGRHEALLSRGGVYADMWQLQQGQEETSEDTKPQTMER
Chain of Beta-adrenergic receptor kinase 1 (Homo sapiens) (P25098 whole entry, looked up): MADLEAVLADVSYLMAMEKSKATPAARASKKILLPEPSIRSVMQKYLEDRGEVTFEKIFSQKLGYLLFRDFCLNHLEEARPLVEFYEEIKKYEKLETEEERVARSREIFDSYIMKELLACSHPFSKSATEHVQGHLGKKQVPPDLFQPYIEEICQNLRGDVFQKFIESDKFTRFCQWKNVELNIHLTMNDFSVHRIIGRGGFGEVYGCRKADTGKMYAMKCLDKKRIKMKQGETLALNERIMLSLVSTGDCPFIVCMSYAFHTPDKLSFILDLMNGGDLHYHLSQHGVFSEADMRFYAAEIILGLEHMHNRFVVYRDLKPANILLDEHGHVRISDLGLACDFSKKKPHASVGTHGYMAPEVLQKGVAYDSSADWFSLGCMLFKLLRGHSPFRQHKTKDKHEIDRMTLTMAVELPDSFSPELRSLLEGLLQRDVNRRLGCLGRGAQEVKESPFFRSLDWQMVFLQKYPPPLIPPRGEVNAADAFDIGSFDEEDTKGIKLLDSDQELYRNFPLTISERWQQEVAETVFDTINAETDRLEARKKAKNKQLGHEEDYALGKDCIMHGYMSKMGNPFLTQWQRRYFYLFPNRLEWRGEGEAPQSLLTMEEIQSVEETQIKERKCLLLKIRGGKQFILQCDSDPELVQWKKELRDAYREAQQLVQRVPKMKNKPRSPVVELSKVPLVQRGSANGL

As a reminder, the inhibition is the relative decrease from the control value, in per cent. Regarding `CN1C(=O)C(O)(CC(=O)c2ccccc2O)c2cc(Br)ccc21` (stereo not given), in [1], the percent of DMSO control GFP is 100% (inactive). For the same compound, the values for the GFP response vs DMSO in [2] and in [4] were 107% (inactive) and 115% (inactive), respectively. The percent response of DMSO control in test [3] was 109% (inactive). Moreover, the GFP response, % of DMSO in [5] is 106% (inactive). This compound returned a double positive events in test [6] of 57.7%. In addition, in test [6], the vesicle binding response is 199% (inactive). In addition, the inhibition in [7] was 16.6% (inactive); in [10] it was 4.33% (inactive); in test [14], 9% (inactive). Also, the superoxide response (% of plate) in test [8] was 101% (inactive). For the same compound, the aptamer binding inhibition in test [9] was 0% (inactive). Moreover, in test [11], the response was 0.66% (inactive). The binding (% of control) in [12] was 99% (inactive). In addition, in test [13], the efflux inhibition (fraction of control) was -0.09 (inactive). Besides, the differentiation response in test [15] is 7.87% (inactive).
As for `CCOC(=O)C(=O)Nc1ccc(Oc2ccccc2)cc1`, the percent of DMSO control GFP in [1] was 96.8% (inactive). Also, the GFP response vs DMSO was 105% (inactive) in test [2] and 106% (inactive) in test [4]. Also, the percent response of DMSO control in test [3] is 101% (inactive). Further, the GFP response, % of DMSO in test [5] was 97.8% (inactive). The compound also displayed a double positive events in [6] of 61.7%. The vesicle binding response in [6] was 101% (inactive). In addition, the inhibition was 18.4% (inactive) in test [7], 9.79% (inactive) in [10] and 4% (inactive) in test [14]. In test [8], the superoxide response (% of plate) was 101% (inactive). Further, the aptamer binding inhibition in test [9] is 3% (inactive). In addition, in [11], the response was 1.03% (inactive). The binding (% of control) in test [12] is 105% (inactive). Also, the efflux inhibition (fraction of control) in [13] is -0.05 (inactive). Also, the differentiation response in test [15] was -26% (inactive).
`CC(=O)OCC(=O)[C@H]1CC[C@H]2[C@@H]3CC=C4C[C@@H](O)CC[C@]4(C)[C@H]3CC[C@]12C`: the percent of DMSO control GFP in [1] was 106% (inactive). The GFP response vs DMSO in test [2] was 95.9% (inactive); in test [4] it was 115% (inactive). Moreover, the percent response of DMSO control in test [3] is 114% (inactive). Moreover, in test [5], the GFP response, % of DMSO is 89.4% (inactive). Also, the double positive events in test [6] stood at 59.7%. Further, the vesicle binding response in test [6] is 174% (inactive). Besides, the inhibition in test [7] was 4.42% (inactive); in [10], -2.87% (inactive); in [14], 6% (inactive). Besides, the superoxide response (% of plate) in test [8] is 99% (inactive). In addition, in [9], the aptamer binding inhibition is 0% (inactive). In addition, the response in test [11] is 0.3% (inactive). The binding (% of control) in test [12] was 101% (inactive). Besides, in test [13], the efflux inhibition (fraction of control) was 0.29 (inactive). Moreover, in test [15], the differentiation response is -27.6% (inactive).
Take `Cc1ncc([N+](=O)[O-])n1CCO`: in test [1], the percent of DMSO control GFP was 99.6% (inactive). Also, the GFP response vs DMSO is 93.8% (inactive) in [2] and 97.4% (inactive) in [4]. In test [3], the percent response of DMSO control is 105% (inactive). The GFP response, % of DMSO in test [5] was 94.6% (inactive). The same compound yielded a double positive events in [6] of 59.8%. Further, in test [6], the vesicle binding response was 172% (inactive). The figures for the inhibition in test [7], in [10] and in test [14] were 10% (inactive), -1.26% (inactive) and 5% (inactive), respectively. For the same compound, in [8], the superoxide response (% of plate) was 98.8% (inactive). Moreover, in test [9], the aptamer binding inhibition is 1% (inactive). Further, in [11], the response was 3.07% (inactive). In addition, the binding (% of control) in [12] is 93.1% (inactive). The efflux inhibition (fraction of control) in [13] is 0.18 (inactive). Further, in test [15], the differentiation response was -9.89% (inactive).
Take `O=C(COc1ccccc1)N1CCN(c2ccccc2)CC1`: the percent of DMSO control GFP in [1] was 102% (inactive). Besides, the GFP response vs DMSO was 104% (inactive) in test [2] and 100% (inactive) in [4]. Besides, in test [3], the percent response of DMSO control is 103% (inactive). The GFP response, % of DMSO in test [5] was 97.8% (inactive). This compound had a double positive events in test [6] of 53.2%. For the same compound, the vesicle binding response in test [6] is 176% (inactive). Further, the inhibition in test [7] was -3.97% (inactive); in test [10], 5.07% (inactive); in test [14], 6% (inactive). The superoxide response (% of plate) in test [8] is 94% (inactive). Besides, the aptamer binding inhibition in test [9] was 2% (inactive). For the same compound, in test [11], the response is -1.27% (inactive). For the same compound, the binding (% of control) in test [12] was 97.8% (inactive). Besides, in test [13], the efflux inhibition (fraction of control) is 0.25 (inactive). The differentiation response in test [15] is 9.49% (inactive).
